Screening data: PubChem BioAssay, several laboratories
CHRM1 PAM – human CHRM1 positive allosteric modulation. 360,000 tested, 0.088% active. CHO-K1 hM1, Fluo-8 calcium fluorescence, ACh EC20; 0% = ACh EC20, 100% = maximal ACh. activation, % at 3 µM. P11229. AID 588819; in the data active = activation above about 19%, passing the limit was not always enough
M1 antag – antagonists of human M1 muscarinic receptor; inhibition, % at 3 µM; CHO-K1 hM1, Fluo-8 calcium fluorescence, ACh EC80 antagonist; P11229; 360,000 tested, 1.3% active;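 active = percent inhibition above its own plate's cutoff, namely the mean of that plate's compound wells plus 3 SD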;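 also: peak over basal fluorescence ratio during 140 s after agonist addition; 0% = ACh EC80 plus DMSO and 100% = DMSO alone without agonist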
M1 ag – agonists of human M1 muscarinic receptor; activation, % at 3 µM; P11229; 360,000 tested, 0.33% active; CHO-K1 hM1, Fluo-8 calcium fluorescence, agonist mode; 0% DMSO, 100% acetylcholine EC100;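 active = activation above the run's mean compound activation plus 3 SD, cut at about 16% in these data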;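 also: peak over basal fluorescence ratio within a 140 s kinetic read after compound addition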
Myeloid diff MLP – promotes myeloid progenitor differentiation | ER-HoxA9 myeloid progenitors, lysozyme-GFP differentiation, flow cytometry | calls only at 10 µM | 360,000 tested, 1% active | AID 624256;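 active = normalized GFP-positive differentiation at or above the plate's own cutoff, the solvent-only control mean plus 3 SD; inconclusive = no clear call, values can overlap the other calls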;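 also: cells exposed to compound for four days before flow analysis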
ATG4B inhibitor – ATG4B (human) cysteine protease inhibition. ATG4B cleavage of LC3-PLA2, NBD-HPC fluorescence, 1 h. inhibition, % at 8.33 µM. 340,000 tested, 0.51% active. AID 504462; in the data active = inhibition above about 40%
Target sequence (Q9Y4P1 whole entry, looked up): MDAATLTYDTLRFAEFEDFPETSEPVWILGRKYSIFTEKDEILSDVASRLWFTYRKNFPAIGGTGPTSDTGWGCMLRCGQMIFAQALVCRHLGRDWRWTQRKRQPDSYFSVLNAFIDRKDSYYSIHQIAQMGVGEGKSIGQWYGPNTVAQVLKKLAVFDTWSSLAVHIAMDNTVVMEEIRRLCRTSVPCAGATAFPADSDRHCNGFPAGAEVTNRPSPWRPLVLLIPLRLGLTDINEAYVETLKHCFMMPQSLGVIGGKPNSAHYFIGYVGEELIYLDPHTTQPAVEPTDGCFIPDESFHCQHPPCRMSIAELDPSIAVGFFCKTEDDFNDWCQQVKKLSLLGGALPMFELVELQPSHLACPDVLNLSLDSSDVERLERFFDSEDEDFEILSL
SKN-1 inh – blocks SKN-1 activity in C. elegans. C. elegans VP596 Pgst-4::GFP/RFP ratio, acrylamide-induced, 24 h. inhibition, % at 21.8 µM. 360,000 tested, 0.49% active;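 active = interference check ratio from 0.5 to 1.5 plus GFP to RFP signal ratio inhibition reaching or exceeding a fixed threshold, cut at about 30% in these data, passing the limit was not always enough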
Starred values were filed as active, the others as inactive; i = inactive; ? = inconclusive; / = not tested or not shown; + = active, no number. Compounds with a hit are over-represented: about 3.5% of the library has one in this group of screens.

SMILES	CHRM1 PAM	M1 antag	M1 ag	Myeloid diff MLP	ATG4B inhibitor	SKN-1 inh
O=C(NC1CCN(Cc2ccccc2)CC1)C1COc2ccccc2O1 (stereo not drawn)	-22	83*	-7	i	-7	13
CCOC(=O)c1ccn(CSc2c(F)c(F)cc(F)c2F)n1	-14	33*	-2	i	4	4
c1coc(CNc2c3c(nc4ncnn24)CCCC3)c1	8	-9	-1	i	1	-6
S=C(NCc1cccs1)Nc1cc(Cl)cc(Cl)c1	-20	43*	2	i	35	-2
CCOC(=O)C1CCN(Cc2cc(=O)oc3c(C)c(C)ccc23)CC1	-2	-5	-3	+	-4	12
CS(=O)(=O)Nc1cccc(NC(=O)c2cccc3c(-c4cccc(C(N)=O)c4)coc23)c1	-13	31*	-2	i	/	22
CC(=O)c1cccc(NC(=O)C2CCCN(S(C)(=O)=O)C2)c1 (stereo not drawn)	6	-8	9	i	-5	-7
CC1(C)CN(c2ccc(Br)cc2)C(=O)[C@H]1CC(=O)Nc1ccccc1	3	-12	-4	i	/	11
COc1ccc(N(C(=O)c2snc(C(N)=O)c2N)C(C(=O)NCc2ccccc2)c2ccc(O)cc2)cc1 (stereo not drawn)	6	0	-4	i	3	17
O=C(Nc1ccc(-c2nc3cc(Cl)ccc3c(=O)o2)cc1)c1ccco1	-1	3	-4	i	4	5
CCCCCn1c2c(c(=N)c3ccccc31)CCC2	5	-2	-8	i	4	16
Cc1cccc(NS(=O)(=O)c2cccc(C(=O)N3CCN(C/C=C/c4ccccc4)CC3)c2)c1	-22	32*	-6	i	-7	-13
O=C(c1cc(-c2ccccc2)nc2ccccc12)N1N=C(C(F)F)CC1(O)C(F)F (stereo not drawn)	22*	-2	7	i	-2	-10
O=[N+]([O-])c1ccc(N=Nc2ccc(O)c3ccccc23)cc1	10	0	5	+	2	1
O=C(NNC(=O)c1cc(S(=O)(=O)N2CCOCC2)ccc1Cl)c1ccc(F)cc1	-1	-6	-3	i	/	2
Cc1cc2cc(CNC(=O)c3ccc(S(=O)(=O)N4CCCCC4)cc3)ccc2n1C	-13	13	-11	i	-10	62*
Cn1c(=O)c(C(=O)c2ccccc2)nc2ccccc21	6	-13	-4	i	0	2
COc1ccc2c(c1)OC[C@H]1[C@H]2N2C(=O)c3cc(Cl)ccc3NC(=O)[C@@]2(C)[C@H]1c1ccccc1	-16	25	-8	i	-8	-9
O=C(c1ccccc1)c1ccc[nH]1	4	-5	-4	i	2	13
Cc1c(C(=O)NCC2COc3ccccc3O2)oc2ccc(S(=O)(=O)N3CCOCC3)cc12 (stereo not drawn)	-7	35*	2	i	-24	7
CCOc1ccc(NS(=O)(=O)c2cc(C(=O)N3CC(C)OC(C)C3)ccc2C)cc1 (stereo not drawn)	14	-13	-3	i	2	-3
N/C(=N\OC(=O)Cc1cccs1)c1ccc(Cl)cc1	5	-9	-4	i	1	57*
CC1CC(=O)C2=C(C1)Nc1ccccc1N(C(=O)COc1ccccc1)C2c1ccco1 (stereo not drawn)	17	-13	-1	+	-9	12
CC1=C(C(=O)OCC2CCCO2)C(c2ccccc2OC(C)C)C2=C(CC(c3ccco3)CC2=O)N1 (stereo not drawn)	1	-4	-6	i	-10	40*
COc1ccc(Br)cc1CN(C)C(=O)CNC(=O)c1ccc2ccccc2c1	-16	29*	-4	i	-12	-4
SMILES	CHRM1 PAM	M1 antag	M1 ag	Myeloid diff MLP	ATG4B inhibitor	SKN-1 inh
CC(C)(C)c1ccc(Oc2ccc(NC(=O)c3ccco3)cn2)cc1	8	-8	4	+	7	3
C=CCN(C(=O)CSc1nc2ccsc2c(=O)n1Cc1ccc(C(=O)O)cc1)c1ccccc1	2	-6	5	i	/	2
Nc1ccc2nc(-c3cccnc3)[nH]c2c1	1	-2	-1	i	0	4
Cc1ccccc1C(=O)OC1CCCN(C)C1 (stereo not drawn)	-11	11	-9	i	-3	15
Cc1ccc(N2C=Nc3ccc(C)c4nc(C)cc2c34)cc1	2	-1	-6	i	0	16
CCCn1nnnc1SCC(=O)N1C(C)CCCC1C (stereo not drawn)	2	6	-6	i	-5	9
COc1ccc(N(C)S(=O)(=O)c2cccc(C(=O)Nc3ccc(-n4cnnn4)cc3)c2)cc1	-13	29*	4	i	-23	15
CCC(=O)c1ccc(OC(=O)N2CCOCC2)cc1	11	-18	-3	i	2	1
COc1ccc(N2CCN(C(=O)COC(=O)c3c(-c4ccccc4)noc3C)CC2)cc1	0	-2	-4	i	0	1
CCN(CC)CCNC(=O)c1ccc(NC(=O)c2cccc(S(=O)(=O)N3CCCCCC3)c2)cc1	-30	101*	-8	i	-10	5
Cc1cc2cc(CNC(=O)c3ccc(S(=O)(=O)N4CCCC4)cc3)ccc2n1C	-28	73*	-11	i	4	46*
c1ccc(Nc2nc(-c3ccncc3)nc3ccccc23)cc1	-6	16	-5	i	-2	21
O=C(Nc1ccn(CCCNCC2CCCCC2)c(=O)n1)OCc1ccccc1	-1	-5	-10	i	/	10
CCOC(=O)C1=C(C)N(CC(C)C)C(=O)/C1=C\c1ccc(OCC(=O)Nc2ccccc2)cc1	-20	34*	-4	i	-12	-1
COC(=O)c1ccc(CN2CCN(C3CCCCC3)C(CCO)C2)cc1 (stereo not drawn)	-23	60*	-7	i	-4	6
S=C(NCc1ccccc1)C(=S)NCc1ccccc1	-4	0	-5	i	10	38*
CCOc1ccc(S(=O)(=O)Nc2cccc(C(=O)N3CC(C)OC(C)C3)c2)cc1 (stereo not drawn)	-4	6	1	i	-5	4
CCc1ccc2c(c1)Sc1ccccc1CC2N1CCN(C)CC1 (stereo not drawn)	-22	53*	0	i	-7	33
C(=C\c1nccc2c1[nH]c1ccccc12)/c1ccccc1	-13	1	-9	i	-4	21
